# Measurements: PubChem BioAssay (NCI)
# About 79,000 compounds went through this panel and 15% of them were active in at least one assay; those are over-represented in the sample as a whole. Calls of active or inactive are those of the source. Rule as the data show it: active = growth inhibition above about 70%; inactive = the rest.
# Assay: NCI Yeast Anticancer Drug Screen. Data for the cln2 rad14 strain (AID 165);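 also: 0% = growth equal to vehicle treated cultures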
# Conditions: S. cerevisiae cln2 rad14 strain, at 50.0 µM, active compounds read high
# Method in brief: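 Relative to vehicle controls, growth inhibition of compound-treated cln2 rad14 yeast was recorded.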
row,Compound,growth inhibition
1,Sc1ccccc1N=Cc1ccc(C=Nc2ccccc2S)cc1,18.8% (inactive)
2,CCN(c1ccc(Br)cc1)c1ccc(Br)cc1,-7.75% (inactive)
3,N[C@H](C(=O)O)[C@H]1ON=C(Cl)[C@@H]1O,16.6% (inactive)
4,Nc1cc(Cl)ccc1S(=O)(=O)O,-48.8% (inactive)
5,CCOC(=O)NC(Nc1cccc(F)c1)(C(F)(F)F)C(F)(F)F,20.9% (inactive)
6,COc1cc(C)ccc1C(=O)C[n+]1ccc2ccccc2c1,-56.1% (inactive)
7,CC1(C)C(=O)N(c2ccccc2)C1c1ccccc1 (centres undefined),-40.5% (inactive)
8,CC(=O)N(C(C)=O)C(CS)C(=O)O (centres undefined),14.8% (inactive)
9,Cc1cn(C(=O)NC23CC4CC(CC(C4)C2)C3)c(=O)[nH]c1=O,9.65% (inactive)
10,Clc1cccc(CC(Br)Br)c1,23% (inactive)
11,C=CC(=O)OCc1ccc(OC)cc1,14.2% (inactive)
12,CC1OC(c2ccc(Cl)cc2)OC1C (centres undefined),-31.6% (inactive)
13,Cc1c(-c2ccccc2)[nH]n(C2=NCCN2)c1=O,-6.35% (inactive)
14,COc1ccc(CCN2C(=O)c3cccc4c(Br)ccc(c34)C2=O)cc1,14.5% (inactive)
15,CCOC(=O)c1ccc(NC(=S)NC(=O)c2cccs2)o1,36.1% (inactive)
16,Cc1cc(C)c(N)c(C)n1,-1.25% (inactive)
17,COC(=O)C1=C(C(=O)OC)N(C(C)C)[C@H]2C(C(=O)OC)=C(C(=O)OC)N(C(C)C)[C@@H]12,5.75% (inactive)
18,NNC(=O)CC(N)C(N)=O (centres undefined),13.3% (inactive)
19,CCOCNC(=O)Nc1ccccc1,-37.5% (inactive)
